Our source for the Potency and Z-AUC values is PubChem BioAssay (NCATS).

This experiment can be described thus: qHTS drug screen for cell cycle checkpoint inhibitors in PARPi-resistant BRCA-mutant ovarian cancer cell lines. (AID 1963452). The following applies: PEO1/OlaR viability, CellTiter-Glo luminescence, 96 h; for Z-AUC: stronger effect = lower value. The text has this: Women's Malignancies Branch, Center for Cancer Research (CCR),
National Cancer Institute (NCI), National Institutes of Health (NIH), Bethesda, MD
Poly (ADP-ribose) polymerase inhibitors (PARPis) have changed the treatment paradigm in breast cancer gene (BRCA) - mutant high-grade serous ovarian carcinoma (HGSC). However, most patients eventually develop resistance to PARPis, highlighting an unmet need for improved therapeutic strategies. Using high-throughput drug screens, we identified ataxia telangiectasia and rad3-related protein/checkpoint kinase 1 (CHK1) pathway inhibitors as cytotoxic and further validated the activity of the CHK1 inhibitor (CHK1i) prexasertib in PARPi-sensitive and -resistant BRCA-mutant HGSC cells and xenograft mouse models. CHK1i monotherapy induced DNA damage, apoptosis, and tumor size reduction. We then conducted a phase 2 study (NCT02203513) of prexasertib in patients with BRCA-mutant HGSC. The treatment was well tolerated but yielded an objective response rate of 6% (1 of 17; one partial response) in patients with previous PARPi treatment. […] BRCA reversion mutation in previously PARPi-treated BRCA-mutant patients was not associated with resistance to CHK1i.
Among others, 1082 oncology drugs, both approved and investigational, were prioritized based on their status in clinical trial development. […] Drugs with average Z-AUC values less than -1.0 in all three cell lines were classified as "hits" resulting in 151 oncology drug hits. The screen also confirmed cross-resistance between olaparib and other PARPis (rucaparib, niraparib, and talazoparib) in PARPi-resistant PEO1/OlaR and PEO4.
[1] G. L. Lin, K. M. Wilson, M. Ceribelli, B. Z. Stanton, P. J. Woo, S. Kreimer, E. Y. Qin, X. Zhang, J. Lennon, S. Nagaraja, P. J. Morris, M. Quezada, S. M. Gillespie, D. Y. Duveau, A. M. Michalowski, P. Shinn, R. Guha, M. Ferrer, C. Klumpp-Thomas, S. Michael, C. McKnight, P. Minhas, Z. Itkin, E. H. Raabe, L. Chen, R. Ghanem, A. C. Geraghty, L. Ni, K. I. Andreasson, N. A. Vitanza, K. E.Warren, C. J. Thomas, M. Monje, Therapeutic strategies for diffuse midline glioma from high-throughput combination drug screening. Sci. Transl. Med. 11, (2019).
[2] T. M. Yamamoto, A. McMellen, Z. L. Watson, J. Aguilera, R. Ferguson, E. Nurmemmedov, T. Thakar, G. L. Moldovan, H. Kim, D. M. Cittelly, A. M. Joglar, E. P. Brennecke, H. Wilson, K. Behbakht, M. J. Sikora, B. G. Bitler, Activation of Wnt signaling promotes olaparib resistant ovarian cancer. Mol. Carcinog. 58, 1770 - 1782 (2019).
PROTOCOL TABLE (as described by Inglese J, Shamu CE and Guy RK. 2007)
SEQUENCE No. (e.g., 1, 2, 3, etc.); […] (e.g., Cells, Incubation, Reagent, etc.); VALUE; DESCRIPTION.
1; Compounds; 20nL; 1536-well white tissue culture-treated plates.
2; Cells; 5 uL; PEO1, PEO4, and PEO1/OlaR cells at 600 cells per well.
3; Incubation; 96 hr; 37C, 95% humidity, 5% CO2.
4; Reagent; 3 uL; CellTiter-Glo (Promega).
5; Incubation; 15 min; room temperature.
6; Detection; Luminescence, PHERAstar (BMG Labtech) plate reader.
NOTES (numbers refer to Sequence numbers above)
1. MIPE 5.0 compounds were acoustically dispensed by Echo Acoustic Liquid Handler (Beckman Coulter Life Sciences). Each compound was plated at an 11-point concentration range with 1:3 dilution. Bortezomib, a proteasome inhibitor (final concentration, 20 uM), was used as a positive.
2. PEO1, PEO4, and PEO1/OlaR were trypsinized and dispensed in 5 uLof growth medium using a Multidrop Combi dispenser at a density of 600 cells per well to allow compounds to be present during the exponential growth phase.
3. Plates were incubated for 96 hours at standard incubator conditions and covered by a stainless steel gasketed lid to prevent evaporation.
4. Three microliters of CellTiter-Glo (Promega) were added to each well.
5. Plates were incubated at room temperature for 15 min with a stainless-steel lid in place.
6. Luminescence readings were taken using PHERAstar (BMG Labtech). […]
Background: qHTS replaces the single test concentration by a dilution series.

[1] abbreviates: measured here: PEO1 parental Z-AUC.

“And” between values parts separate entries of the source, which are not always exact repeats. Equal values may be shown once. Some compounds were tested as several samples or in several runs, with calls that do not always agree. The source made the active and inactive calls. Calls follow the shape of the full dose curve.
Potency is read from the fitted curve at half-maximal effect.

`CCN(CC)Cc1ccc2cc(COC(=O)Nc3ccc(C(=O)NO)cc3)ccc2c1`: the Potency was 977 nM (active). The Z-AUC under setting [1] was -1.11. For the same compound, the Z-AUC (measured here: PEO4 Z-AUC) is -1.29.

On to `CC(C)C[C@H](NC(=O)CNC(=O)c1cc(Cl)ccc1Cl)B1OC(=O)CC(CC(=O)O)(C(=O)O)O1` (stereo not given in full), for which the Potency is 43.6 nM (active). In addition, the Z-AUC under setting [1] is -3.29. Also, the Z-AUC (measured here: PEO4 Z-AUC) was -3.23.

For the compound `COc1cccc2c1C(=O)c1c(O)c3c(c(O)c1C2=O)C[C@@](O)(C(=O)CO)C[C@@H]3O[C@H]1C[C@H](N)[C@H](OC2CCCCO2)[C@H](C)O1` (stereo not given in full), the Potency is 245 nM (active) and the Z-AUC is 0.402 (inactive). Also, under setting [1], the Z-AUC was -0.769 and -1.75. The Z-AUC (measured here: PEO4 Z-AUC) was 0.0749 and -1.06.

For `C#CCC(Cc1cnc2nc(N)nc(N)c2n1)c1ccc(C(=O)N[C@@H](CCC(=O)O)C(=O)O)cc1` (stereo not given in full), the Potency is 7.8 nM (active). In addition, the Z-AUC under setting [1] is -2.32. Further, for the setting “measured here: PEO4 Z-AUC”, the Z-AUC was -1.96.

As for `CC1=C(C(=O)Nc2cc3cn[nH]c3cc2F)C(c2ccc(Cl)cc2F)N=C(c2ccnc(Cl)c2)N1` (stereo not given), the Z-AUC is 0.0424 (inactive). Besides, the Z-AUC under setting [1] came to 0.693. The Z-AUC (measured here: PEO4 Z-AUC) was 0.963.

Turning to `Cn1cc(-c2ccc3ncc(Cc4ccc5ncccc5c4)n3n2)cn1`, the Z-AUC is 0.547 (inactive). Also, under setting [1], the Z-AUC stood at 0.877. The Z-AUC (measured here: PEO4 Z-AUC) amounted to 0.786.

For `c1ccc2c(Oc3nc(Nc4ccc(N5CCOCC5)cc4)c4ncn(C5CCCCC5)c4n3)cccc2c1`, the Z-AUC was 1.71 (inactive). The Z-AUC under setting [1] was 1.4. The Z-AUC (measured here: PEO4 Z-AUC) was determined as 1.58.

For the compound `CCOC(=O)C=C[C@H](C[C@@H]1CCNC1=O)NC(=O)[C@@H](CC(=O)[C@@H](NC(=O)c1cc(C)on1)C(C)C)Cc1ccc(F)cc1`, the Z-AUC was -0.315 (inactive). Besides, the Z-AUC under setting [1] is -0.169. Besides, the Z-AUC (measured here: PEO4 Z-AUC) came to 0.164.

For `Oc1cc(-c2nc(-c3ccccc3)[nH]c2-c2ccncc2)ccc1Cl`, the Z-AUC was -0.516 (inactive). Under setting [1], the Z-AUC is -0.935. Further, the Z-AUC (measured here: PEO4 Z-AUC) was -1.11.

`O=[N+]([O-])c1cn2c(n1)OC[C@@H](OCc1ccc(OC(F)(F)F)cc1)C2`: the Z-AUC is 0.733 (inactive). Moreover, the Z-AUC under setting [1] amounted to 0.61. The Z-AUC (measured here: PEO4 Z-AUC) stood at 0.849.

On to `Cc1cnc(Nc2ccc(N3CCN(C)CC3)cc2)nc1Nc1cccc(S(=O)(=O)NC(C)(C)C)c1`, for which the Z-AUC is -0.289 (inactive). Besides, the Z-AUC under setting [1] was -0.236. Under “measured here: PEO4 Z-AUC”, the Z-AUC was -0.304.

Take `O=C(c1ccc(F)cc1)N1CCC[C@H](c2nc(-c3ccc(F)cc3)no2)C1`: the Z-AUC was 1.14 (inactive). Also, the Z-AUC under setting [1] was 0.372. Under “measured here: PEO4 Z-AUC”, the Z-AUC stood at 0.34.

Regarding `CCOc1cc2c(c(F)c1OCC)C(=N)N(CC(=O)c1cc(N3CCOCC3)c(OC)c(C(C)(C)C)c1)C2`, the Z-AUC was -0.189 (inactive). Also, the Z-AUC under setting [1] came to 0.331. Further, the Z-AUC (measured here: PEO4 Z-AUC) stood at 0.119.
